PubChem BioAssay AID1159580 (chemical genetic matrix, 2015)
The whole screen tested about 5,500 compounds, of which about 2,000 (36%) were called active. Another 18% or so got no clear call; they are omitted. No stated cut-off is given here; in the data, active means normalized growth mostly below about 0.91 (no sharp cut-off); inconclusive means no clear call, values can overlap the other calls; inactive means mostly above about 0.92. This is one part of the list.

Experiment: chemical genetic growth profiling, strain panel (AID 1159580);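 further: tested at 20 µM; growth read once vehicle control cultures reached saturation at 30 °C; 1 = growth at the plate median or of vehicle wells; lower values mean less growth of the strain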
Conditions: S. cerevisiae deletion strains, growth OD

Measured: normalized growth

COc1cc(-c2coc3cc(O)c(OC)c(O)c3c2=O)cc(O)c1OC
inactive: locus YHR030C, strain SLT2, active compounds read low 1.02 | locus YHR079C, strain IRE1, active compounds read low 1.03 | locus YJL095W, strain BCK1, active compounds read low 1.02 | locus YJR066W, strain TOR1, active compounds read low 0.969 | locus YLR113W, strain HOG1, active compounds read low 1.02 | locus YNL183C, strain NPR1, active compounds read low 1 | locus YOR231W, strain MKK1, active compounds read low 1.03 | locus YPL256C, strain CLN2, active compounds read low 1.07

CC(=O)Oc1ccc(-c2cc(=O)c3c(OC(C)=O)cc(OC(C)=O)cc3o2)cc1
inactive: locus YAL021C, strain ccr4, active compounds read low 0.975 | locus YAL026C, strain drs2, active compounds read low 0.947 | locus YAL030W, strain snc1, active compounds read low 0.975 | locus YBL061C, strain skt5, active compounds read low 0.965 | locus YBR009C, strain hhf1, active compounds read low 0.96 | locus YBR023C, strain chs3, active compounds read low 0.951 | locus YBR171W, strain sec66, active compounds read low 0.955 | locus YBR231C, strain swc5, active compounds read low 0.968 | locus YBR279W, strain paf1, active compounds read low 0.974 | locus YCL011C, strain gbp2, active compounds read low 0.963 | locus YCL016C, strain dcc1, active compounds read low 0.974 | locus YCL061C, strain MRC1, active compounds read low 0.988 | locus YCL069W, strain vba3, active compounds read low 0.964 | locus YCR088W, strain abp1, active compounds read low 0.966 | locus YDL005C, strain med2, active compounds read low 0.977 | locus YDL040C, strain nat1, active compounds read low 0.966 | locus YDR001C, strain nth1, active compounds read low 0.965 | locus YDR069C, strain doa4, active compounds read low 0.95 | locus YDR137W, strain rgp1, active compounds read low 1 | locus YDR159W, strain sac3, active compounds read low 0.935 | locus YDR195W, strain ref2 0.942 | locus YDR297W, strain sur2, active compounds read low 0.976 | locus YDR334W, strain swr1, active compounds read low 0.958 | locus YDR335W, strain msn5, active compounds read low 0.982 | locus YDR392W, strain spt3, active compounds read low 0.906 | locus YEL003W, strain gim4, active compounds read low 0.961 | locus YEL037C, strain rad23, active compounds read low 0.952 | locus YEL061C, strain CIN8 (second series), active compounds read low 0.958 | locus YER015W, strain faa2, active compounds read low 0.984 | locus YER016W, strain bim1, active compounds read low 0.976 | locus YER111C, strain swi4, active compounds read low 0.953 | locus YER155C, strain BEM2 (second series), active compounds read low 0.957 | locus YFR010W, strain ubp6, active compounds read low 0.957 | locus YGL167C, strain pmr1, active compounds read low 0.965 | locus YGL173C, strain kem1, active compounds read low 0.983 | locus YGL227W, strain vid30, active compounds read low 0.955 | locus YGL240W, strain doc1, active compounds read low 0.962 | locus YGL253W, strain hxk2, active compounds read low 0.973 | locus YHR013C, strain ard1, active compounds read low 0.92 | locus YHR027C, strain rpn1, active compounds read low 0.982 | locus YHR142W, strain chs7, active compounds read low 0.973 | locus YJL092W, strain hpr5, active compounds read low 0.982 | locus YJL095W, strain BCK1 (second series), active compounds read low 0.988 | locus YJL115W, strain asf1, active compounds read low 0.954 | locus YJL129C, strain trk1, active compounds read low 0.95 | locus YJL154C, strain vps35, active compounds read low 0.961 | locus YJL164C, strain tpk1, active compounds read low 0.964 | locus YJL166W, strain qcr8, active compounds read low 0.971 | locus YJL187C, strain SWE1, active compounds read low 0.976 | locus YKL160W, strain elf1, active compounds read low 1.01 | locus YKR026C, strain gcn3, active compounds read low 0.949 | locus YKR091W, strain srl3, active compounds read low 0.97 | locus YLL001W, strain dnm1, active compounds read low 0.997 | locus YLL026W, active compounds read low 0.973 | locus YLL041C, strain sdh2, active compounds read low 0.98 | locus YLR027C, strain aat2, active compounds read low 0.96 | locus YLR221C, strain rsa3, active compounds read low 0.958 | locus YLR258W, strain gsy2, active compounds read low 0.977 | locus YLR262C, strain YPT6 (second series), active compounds read low 0.999 | locus YLR320W, strain mms22, active compounds read low 0.958 | locus YLR342W, strain FKS1, active compounds read low 0.968 | locus YLR357W, strain rsc2, active compounds read low 0.902 | locus YLR370C, strain arc18, active compounds read low 0.958 | locus YLR384C, strain iki3, active compounds read low 0.966 | locus YML120C, strain ndi1, active compounds read low 0.967 | locus YMR058W, strain fet3, active compounds read low 0.965 | locus YMR125W, strain sto1, active compounds read low 0.955 | locus YMR129W, active compounds read low 0.967 | locus YMR205C, strain PFK2, active compounds read low 0.941 | locus YMR231W, strain pep5, active compounds read low 0.975 | locus YNL071W, strain lat1, active compounds read low 0.967 | locus YNL209W, strain ssb2, active compounds read low 0.979 | locus YNL248C, strain rpa49, active compounds read low 0.979 | locus YNL322C, strain KRE1 (second series), active compounds read low 0.95 | locus YNR049C, strain mso1, active compounds read low 0.953 | locus YOR001W, strain rrp6, active compounds read low 0.987 | locus YOR070C, strain gyp1, active compounds read low 0.977 | locus YOR080W, strain dia2, active compounds read low 0.961 | locus YOR083W, strain WHI5, active compounds read low 1.02 | locus YOR106W, strain vam3, active compounds read low 0.986 | locus YOR265W, strain rbl2, active compounds read low 0.981 | locus YOR270C, strain vph1, active compounds read low 0.899 | locus YOR290C, strain snf2, active compounds read low 0.899 | locus YPL051W, strain arl3, active compounds read low 1 | locus YPL078C, strain atp4, active compounds read low 0.984 | locus YPL106C, strain sse1, active compounds read low 0.946 | locus YPL240C, strain hsp82, active compounds read low 0.987
